This note sets out measurements from PubChem BioAssay AID686977 (Southern Research Specialized Biocontainment Screening …, 2013).

SMILES strings stand for the structures. In all, about 9,400 compounds went through this assay and fewer than 10 were called active. Inconclusive results (about 5%) are left out. No rule for the calls is given here. Not all results are given here. Results with a measured potency or affinity are listed apart.

This test is described as follows: Vibrio cholerae quorum sensing activators, luminescence (AID 686977). As to conditions: V. cholerae quorum sensing reporter, 6 h, stronger effect = higher value; dose 50, dose unit µM unless noted.
As to `CCOC(=O)/C(C#N)=C\c1ccc(N2CCN(C)CC2)cc1`, the luminescence is 0 (inactive).

On to `CCOC(=O)C1CCN(C(=O)C2CCN(S(=O)(=O)c3cccc4cccnc34)CC2)CC1`, for which the luminescence was 0 (inactive). As for `Cc1n[nH]c(=S)c2nn(-c3ccccc3F)c(C)c12`, the figure is 0 (inactive). In the case of `Cn1c(C(=O)N2CCN(Cc3ccc4c(c3)OCO4)CC2)cc2c(=O)n(C)c3ccccc3c21` it was 0 (inactive); in that of `CCC(Cc1ccccc1)NC(=O)CN1C(=O)CSc2ncccc21` (centres undefined), 0 (inactive); in that of `OCCN1CCN(c2ncnc3ccc(Br)cc23)CC1`, 200 (inactive).

With `CC1=CC(C)(C)N(S(=O)(=O)c2ccc(F)cc2)c2ccccc21`, the luminescence is 0 (inactive). As for `COc1ccc(C(=O)Nc2cc3c(cc2C#N)OCO3)cc1S(=O)(=O)NCc1ccco1`, the figure is 0 (inactive); as for `CCOC(=O)c1c(C)nc2ccccc2c1C`, 40 (inactive). In the case of `CCc1nn(CC(=O)NCCCN2CCc3ccccc3C2)c(=O)c2cc3sccc3n12` it was 0 (inactive); in that of `COc1ccc(-n2nnnc2SCC#CCO)cc1`, 0 (inactive); in that of `Cc1nnc(SCC(=O)NCc2ccco2)n1Cc1ccccc1`, 0 (inactive). `CC(C)OC(=O)CSc1nnc(-c2ccccc2)n1N`: the luminescence is 40 (inactive).

On to `O=c1c2ccccc2nnn1CSc1nnc(-c2cccnc2)n1-c1ccccc1F`, for which the luminescence was 0 (inactive). As for `O=[N+]([O-])c1cc(-c2cnc3ccccc3n2)ccc1Oc1ccc(F)cc1`, the figure is 40 (inactive). As for `Cc1ccc(CN(C)C(=O)C2CCCN2C(=O)c2cccs2)o1` (centres undefined), the figure is 320 (inactive); as for `CCn1cc(S(=O)(=O)CC(=O)Nc2cc(C)on2)c2ccccc21`, 0 (inactive).

With `CCCCN(C(=O)c1cnc2n(c1=O)CCS2)c1ccccc1`, the luminescence is 0 (inactive).

As to `CCc1nc2c(cnn2-c2ccc(F)cc2)c(=O)n1-c1ccc(N2CCC(C)CC2)cc1`, the luminescence is 0 (inactive). As for `O=C(NCC(c1cccnc1)N1CCN(c2ccccc2F)CC1)c1ccco1` (centres undefined), the figure is 0 (inactive).

As for `CCC(C)NC(=O)CS(=O)Cc1nc(-c2cccc(OC)c2)oc1C` (centres undefined), the luminescence is 40 (inactive).

Regarding `Cc1ccc(-c2nnc(SCc3nc(N)nc(Nc4ccccc4C)n3)n2N)cc1`, the luminescence is 0 (inactive). As for `O=C(NCc1ccco1)c1nnc(Cc2ccc(Cl)cc2)o1`, the luminescence is 0 (inactive). In the case of `CCOC(=O)C1=C(c2ccccc2)O/C(=C(\C(=O)OC)C(F)(F)F)S1` it was 40 (inactive); in that of `COc1ccc(C2N(C(=O)CN3CCOCC3)CCN2S(=O)(=O)c2ccccc2)cc1` (centres undefined), 0 (inactive).

With `Cc1cccc(N2CCN(C(=O)CN3CCOc4ccccc43)CC2C)c1` (centres undefined), the luminescence was 0 (inactive). In the case of `Cc1onc(-c2ccccc2Cl)c1C(=O)Nc1cccc(-c2nc3ncccn3c2C)c1` it was 40 (inactive); in that of `CC(=O)CC(c1ccccc1)S(=O)(=O)c1ccc(C)cc1` (centres undefined), 40 (inactive); in that of `CCN(CC)c1ncnc2sc(C(=O)N3CCN(c4ccc(OC)cc4)CC3)c(C)c12`, 160 (inactive).

On to `c1cc2c3c(cccc3c1)NC1(CCCCC1)N2`, for which the luminescence is 40 (inactive). As for `O=C(Nc1ccc(Cc2ccncc2)cc1)c1ccc(Cl)c([N+](=O)[O-])c1`, the figure is 0 (inactive); as for `COc1cccc(S(=O)(=O)NCc2ccc(C(=O)NCC3CCCO3)cc2)c1` (centres undefined), 40 (inactive); as for `O=C(Nc1ccc2c(c1)OCCO2)c1ccc(CN2CCOCC2)cc1`, 0 (inactive). In the case of `COCCOC(=O)C1=C(C)NC2=C(C(=O)CC(c3cccs3)C2)C1c1ccsc1` (centres undefined) it was 40 (inactive). In the case of `CCN1CCN(c2nc3c(c(=O)[nH]c(=O)n3C)n2CCSc2nc3ccccc3s2)CC1` it was 0 (inactive). Turning to `CCc1ccc(C2CC(c3ccc(F)cc3)Nc3nc(N)nn32)cc1` (centres undefined), the luminescence is 40 (inactive). For `COc1ccccc1C(=O)N1CCNC(=O)C1CC(=O)Nc1cccc(C)c1` (centres undefined), the luminescence is 0 (inactive). As for `O=C(O)c1[nH]c2ccccc2c1CC(=O)N1CCOCC1`, the figure is 0 (inactive). For the compound `Cc1cc(C(=O)Nc2c(C)nn(Cc3ccc(F)cc3)c2C)on1`, the luminescence is 0 (inactive). In the case of `COC(=O)c1ccc(NC(=O)CN(Cc2ccc(Cl)cc2)S(C)(=O)=O)cc1` it was 0 (inactive); in that of `CC(C)SCCCOc1ccc(C(C)(C)C)cc1`, 0 (inactive). In the case of `CCOC(=O)C1CCCN(c2c(NCCCN(C)c3ccccc3)c(=O)c2=O)C1` (centres undefined) it was 0 (inactive). In the case of `COC(=O)c1ccc(NC(=O)CSc2nnc(COc3ccc4c(c3)CCCC4)o2)cc1` it was 40 (inactive); in that of `CCC(=O)NCCCOc1ccccc1`, 0 (inactive). Consider `O=C(Nc1ccc2c(c1)CCC2)c1cc(S(=O)(=O)N2CCN(c3ccccc3)CC2)ccc1Cl`, for which the luminescence is 0 (inactive). In the case of `CCOC(=O)c1sc2nc(C)cc(C)c2c1NC(=O)c1ccco1`, the luminescence was 0 (inactive). As for `CCOC(=O)N1CCC(NC(=O)C(Cc2ccccc2)NC(=O)C2CCCCC2)CC1` (centres undefined), the figure is 0 (inactive). `CCOc1cc(N2CCOCC2)c(OCC)cc1NC(=O)CN1CCc2ccccc2C1`: the luminescence was 0 (inactive). As for `CCn1ncc(C2=NOC(C(=O)NCc3ccc(OC)cc3)C2)c1C` (centres undefined), the figure is 0 (inactive).

For `COc1ccc(-n2c(Cn3c(=O)sc4ccccc43)nnc2SCC(=O)N2CCCCC2)cc1`, the luminescence was 0 (inactive). As for `COc1ccc(NC(=O)c2c(NC(=O)CNCc3ccco3)sc3c2CCC3)c(OC)c1`, the figure is 40 (inactive). `COC(=O)c1nc2cc(C)ccn2c1F`: the luminescence was 40 (inactive). As for `Cc1ccc(NS(=O)(=O)c2cc(C(N)=O)ccc2C)cc1`, the figure is 0 (inactive); as for `Cc1ccc([N+](=O)[O-])cc1N=Cc1ccc(Br)s1`, 40 (inactive); as for `CC(=O)N(c1ccc(Br)cc1)C1C=CS(=O)(=O)C1` (centres undefined), 0 (inactive).

Regarding `Cc1cc2ccccc2n1CCNC(=O)c1cccs1`, the luminescence is 0 (inactive). `Cc1cc(C)nc(NC(=O)c2cnc3sccn3c2=O)n1`: the luminescence was 0 (inactive). As for `CCn1c(=O)cc(OCC(=O)NCCC(C)C)c2ccccc21`, the figure is 40 (inactive); as for `C=CCNC(=O)CN(c1cccc(Br)c1)S(C)(=O)=O`, 0 (inactive). As for `CCOC(=O)c1c(-c2ccccc2)csc1NC(=O)c1ccc(S(=O)(=O)N2CC(C)OC(C)C2)cc1` (centres undefined), the luminescence was 40 (inactive). In the case of `COc1cc(C(=O)N(Cc2cccc(Cl)c2)C2CCS(=O)(=O)C2)cc(OC)c1OC` (centres undefined) it was 40 (inactive); in that of `Cc1ccc2oc(=O)c3cnn(CC(=O)NC4CCN(Cc5ccccc5)CC4)c3c2c1`, 0 (inactive); in that of `CC(C)C(=O)Nc1nc2cc3c(cc2s1)OCO3`, 0 (inactive).

For `COC(=O)c1[nH]c2cc(OC)ccc2c1NC(=O)CCN1CCN(c2ccccc2)CC1`, the luminescence is 40 (inactive). In the case of `O=C(Nc1cccc(F)c1)c1cccnc1N1CCOCC1` it was 80 (inactive); in that of `COc1ccccc1N1CCN(C(=O)Oc2ccccc2)CC1`, 0 (inactive). As for `COc1cc(S(=O)(=O)N2CCC(N3CCCCC3)CC2)ccc1-n1cnnn1`, the figure is 0 (inactive). As for `CC(Oc1ccc(-c2ccccc2)c(F)c1)c1ccn(S(=O)(=O)c2ccc(F)cc2)n1` (centres undefined), the figure is 120 (inactive).

Take `COc1ccccc1NC(=O)C1=C(C)NC(=O)NC1c1ccc(C)cc1` (centres undefined): the luminescence was 80 (inactive).

In the case of `O=C(O)CCCSCC(=O)Nc1ccccc1`, the luminescence is 0 (inactive).

For `O=C(C[n+]1ccc(C(=O)N/N=C/c2ccc(OCc3ccccc3)cc2)cc1)c1ccccc1`, the luminescence is 0 (inactive). As for `CCOC(=O)C1=C(C)Nc2nnnn2C1c1ccc(OC)c(Br)c1` (centres undefined), the figure is 0 (inactive); as for `Cc1c(Cl)cccc1NC(=O)CN1C(=O)CSc2ncccc21`, 0 (inactive); as for `O=c1cc(NC2CCCCC2)c2ccccc2o1`, 0 (inactive). As for `CCOc1ccc(CNC(=O)C(CC)n2nc(C)n3c(cc4occc43)c2=O)cc1OC` (centres undefined), the figure is 0 (inactive); as for `CNc1ccccc1-c1nc2ccccc2n(C)c1=O`, 0 (inactive). As to `O=C(Nc1ccc(Cl)cn1)C1CCCN1S(=O)(=O)c1ccc(Cl)cc1` (centres undefined), the luminescence is 0 (inactive).

In the case of `CCC(Oc1ccccc1)C(=O)Nc1ccccc1OC` (centres undefined), the luminescence is 0 (inactive). In the case of `CCOCCn1c(SCCc2ccccc2)nc2c1c(=O)[nH]c(=O)n2C` it was 0 (inactive). In the case of `Cc1nn(C2CCS(=O)(=O)C2)c(Cl)c1/C=C/C(=O)OCC(=O)Nc1ccccc1OC(F)F` (centres undefined) it was 0 (inactive); in that of `COc1ccc(S(=O)(=O)Cc2ccc(C(=O)NCc3ccccn3)o2)cc1`, 0 (inactive); in that of `CCOC(=O)N1CCN(C(=O)CSc2nc3c([nH]c4ccccc43)c(=O)n2C)CC1`, 40 (inactive). In the case of `C#CCN1C(=O)C2C(C(=O)NC)C3C=CC2(O3)C1C(=O)NCc1ccc(OC)cc1` (centres undefined) it was 40 (inactive); in that of `CCCNC(=O)C(NS(=O)(=O)c1ccc2c(c1)c(=O)n(C)c(=O)n2C)c1ccccc1` (centres undefined), 40 (inactive). As for `CN[C@H]1[C@@H](O)[C@H](O[C@H]2[C@@H](O)[C@@H](OC3OC(CN)=CCC3N)[C@H](N)C[C@@H]2N)OC[C@@]1(C)O` (some centres undefined), the luminescence is 40 [dose 10, dose unit µg/mL] (inactive). For the compound `CCc1ccc(CCC(=O)Nc2ccc(C)c(C)c2)o1`, the luminescence was 0 (inactive). As for `CCc1cccc(OCCOCCN2CCCC2)c1`, the figure is 40 (inactive); as for `CCOC(=O)c1ccccc1NC(=O)c1cc(S(=O)(=O)N2CCOCC2)ccc1F`, 0 (inactive); as for `Cc1ccc(S(=O)(=O)CCc2nnc(NC(=O)C3CCCO3)s2)cc1` (centres undefined), 0 (inactive). `COC(=O)c1cc(-c2ccc(Br)cc2)n[nH]1`: the luminescence was 0 (inactive). In the case of `CN(C)S(=O)(=O)c1ccc(S(=O)(=O)N2CCN(CCC#N)CC2)cc1` it was 40 (inactive); in that of `COc1cc(C2Nc3ccc4ncccc4c3C3=C2C(=O)CC(C)(C)C3)cc(OC)c1O` (centres undefined), 0 (inactive). As for `CN(CC(=O)N1CCc2ccccc2C1)S(=O)(=O)c1ccc2c(c1)c(=O)n(C)c(=O)n2C`, the figure is 40 (inactive); as for `CCOc1ccc(CCNC(=O)Cn2c(=O)oc3ccccc32)cc1OCC`, 0 (inactive); as for `COC(=O)c1cc(=O)n(CCc2ccc(OC)c(OC)c2)c(=Nc2ccc(F)c(Cl)c2)s1`, 40 (inactive). As to `CCc1nnc(NC(=O)CSc2nnc(-c3ccco3)n2C)s1`, the luminescence was 0 (inactive).

Regarding `CN/C(=C/[N+](=O)[O-])NCCSCc1csc(CN(C)C)n1`, the luminescence was 0 [dose 10, dose unit µg/mL] (inactive).

With `CCCCCCN1CC(O)=C(c2ccccc2)C1=N`, the luminescence is 0 (inactive). Turning to `CC1CCN(C(=O)CSc2nc3c(cnn3-c3ccc(Cl)cc3)c(=O)[nH]2)CC1`, the luminescence was 0 (inactive).
